Test results reported in PMC11062922 (Nature Chemical Biology, 2023).
Like-named read-outs stand apart in the source and are kept apart here.

Target: Q6ZSR9 (human, UniProt Q6ZSR9)
Settings: read-out: apparent Kd, n = 1

Chain of Q6ZSR9 (Q6ZSR9 whole entry, looked up): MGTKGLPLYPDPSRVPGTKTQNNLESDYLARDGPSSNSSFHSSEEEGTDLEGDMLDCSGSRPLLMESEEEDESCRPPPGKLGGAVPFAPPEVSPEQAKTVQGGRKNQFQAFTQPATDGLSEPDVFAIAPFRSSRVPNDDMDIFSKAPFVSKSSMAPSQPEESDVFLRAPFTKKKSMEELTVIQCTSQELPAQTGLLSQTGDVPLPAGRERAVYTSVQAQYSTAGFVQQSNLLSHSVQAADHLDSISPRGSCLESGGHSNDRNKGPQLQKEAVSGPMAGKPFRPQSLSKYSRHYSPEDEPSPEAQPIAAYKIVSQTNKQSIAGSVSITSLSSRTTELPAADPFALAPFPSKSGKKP

Substance: Lestaurtinib
- potency estimated from few doses (compound concentrations:100 nM and 1000 nM (sheet 'Lestaurtinib' of Supplementary Table 1),run:Lestaurtinib_02496_R1,Plate:MR013): 65.5 nM
- potency estimated from few doses (compound concentrations:100 nM and 1000 nM (sheet 'Lestaurtinib' of Supplementary Table 1),run:Lestaurtinib_02496_R2,Plate:MR013): 59.5 nM
- potency estimated from few doses (compound concentrations:100 nM and 1000 nM (sheet 'Lestaurtinib' of Supplementary Table 1),run:Lestaurtinib_02496_R3,Plate:MR013): 66.8 nM
- potency estimated from few doses (compound concentrations:100 nM and 1000 nM (sheet 'Lestaurtinib' of Supplementary Table 1),run:Lestaurtinib_02566_R2,Plate:MR014): 55.7 nM
- potency estimated from few doses (compound concentrations:100 nM and 1000 nM (sheet 'Lestaurtinib' of Supplementary Table 1),run:Lestaurtinib_02566_R3,Plate:MR014): 80.5 nM
- potency estimated from few doses (compound concentrations:100 nM and 1000 nM (sheet 'Lestaurtinib' of Supplementary Table 1),run:Lestaurtinib_02572_R1,Plate:MR015): 40.6 nM
- potency estimated from few doses (compound concentrations:100 nM and 1000 nM (sheet 'Lestaurtinib' of Supplementary Table 1),run:Lestaurtinib_02572_R2,Plate:MR015): 74.4 nM
- potency estimated from few doses (compound concentrations:100 nM and 1000 nM (sheet 'Lestaurtinib' of Supplementary Table 1),run:Lestaurtinib_02572_R3,Plate:MR015): 48.9 nM
- potency estimated from few doses (compound concentrations:100 nM and 1000 nM (sheet 'Lestaurtinib' of Supplementary Table 1),run:Lestaurtinib_02577_R1,Plate:MR016): 63.4 nM
- potency estimated from few doses (compound concentrations:100 nM and 1000 nM (sheet 'Lestaurtinib' of Supplementary Table 1),run:Lestaurtinib_02577_R2,Plate:MR016): 53.4 nM
- potency estimated from few doses (compound concentrations:100 nM and 1000 nM (sheet 'Lestaurtinib' of Supplementary Table 1),run:Lestaurtinib_02577_R3,Plate:MR016): 59.4 nM
- potency estimated from few doses (compound concentrations:100 nM and 1000 nM (sheet 'Lestaurtinib' of Supplementary Table 1),run:Lestaurtinib_02584_R1,Plate:MR017): 92.8 nM
- potency estimated from few doses (compound concentrations:100 nM and 1000 nM (sheet 'Lestaurtinib' of Supplementary Table 1),run:Lestaurtinib_02584_R2,Plate:MR017): 64.9 nM
- potency estimated from few doses (compound concentrations:100 nM and 1000 nM (sheet 'Lestaurtinib' of Supplementary Table 1),run:Lestaurtinib_02584_R3,Plate:MR017): 79 nM
- potency estimated from few doses (compound concentrations:100 nM and 1000 nM (sheet 'Lestaurtinib' of Supplementary Table 1),run:Lestaurtinib_02601_R1,Plate:MR018): 49.8 nM
- potency estimated from few doses (compound concentrations:100 nM and 1000 nM (sheet 'Lestaurtinib' of Supplementary Table 1),run:Lestaurtinib_02601_R3,Plate:MR018): 44.4 nM
- potency estimated from few doses (compound concentrations:100 nM and 1000 nM (sheet 'Lestaurtinib' of Supplementary Table 1),run:Lestaurtinib_02606_R2,Plate:MR019): 52 nM
- potency estimated from few doses (compound concentrations:100 nM and 1000 nM (sheet 'Lestaurtinib' of Supplementary Table 1),run:Lestaurtinib_02606_R3,Plate:MR019): 60.4 nM
- potency estimated from few doses (compound concentrations:100 nM and 1000 nM (sheet 'Lestaurtinib' of Supplementary Table 1),run:Lestaurtinib_02624_R2,Plate:MR020): 61.1 nM
- potency estimated from few doses (compound concentrations:100 nM and 1000 nM (sheet 'Lestaurtinib' of Supplementary Table 1),run:Lestaurtinib_02624_R3,Plate:MR020): 55.5 nM
- potency estimated from few doses (compound concentrations:100 nM and 1000 nM (sheet 'Lestaurtinib' of Supplementary Table 1),run:Lestaurtinib_02724_R2,Plate:MR021): 51.2 nM
- potency estimated from few doses (compound concentrations:100 nM and 1000 nM (sheet 'Lestaurtinib' of Supplementary Table 1),run:Lestaurtinib_02724_R3,Plate:MR021): 61.2 nM
- potency estimated from few doses (compound concentrations:100 nM and 1000 nM (sheet 'Lestaurtinib' of Supplementary Table 1),run:Lestaurtinib_02741_R1,Plate:MR023): 77.1 nM
- potency estimated from few doses (compound concentrations:100 nM and 1000 nM (sheet 'Lestaurtinib' of Supplementary Table 1),run:Lestaurtinib_02741_R2,Plate:MR023): 85.4 nM
- potency estimated from few doses (compound concentrations:100 nM and 1000 nM (sheet 'Lestaurtinib' of Supplementary Table 1),run:Lestaurtinib_02741_R3,Plate:MR023): 77.2 nM
- potency estimated from few doses (compound concentrations:100 nM and 1000 nM (sheet 'Lestaurtinib' of Supplementary Table 1),run:Lestaurtinib_02748_R1,Plate:MR024): 67.4 nM
- potency estimated from few doses (compound concentrations:100 nM and 1000 nM (sheet 'Lestaurtinib' of Supplementary Table 1),run:Lestaurtinib_02748_R2,Plate:MR024): 46.2 nM
- potency estimated from few doses (compound concentrations:100 nM and 1000 nM (sheet 'Lestaurtinib' of Supplementary Table 1),run:Lestaurtinib_02748_R3,Plate:MR024): 66.5 nM
- potency estimated from few doses (compound concentrations:100 nM and 1000 nM (sheet 'Lestaurtinib' of Supplementary Table 1),run:Lestaurtinib_02752_R1,Plate:MR025): 48.7 nM
- potency estimated from few doses (compound concentrations:100 nM and 1000 nM (sheet 'Lestaurtinib' of Supplementary Table 1),run:Lestaurtinib_02765_R2,Plate:MR026): 131 nM
- potency estimated from few doses (compound concentrations:100 nM and 1000 nM (sheet 'Lestaurtinib' of Supplementary Table 1),run:Lestaurtinib_02765_R3,Plate:MR026): 71.7 nM
- potency estimated from few doses (compound concentrations:100 nM and 1000 nM (sheet 'Lestaurtinib' of Supplementary Table 1),run:Lestaurtinib_02766_R1,Plate:MR027): 47.5 nM
- potency estimated from few doses (compound concentrations:100 nM and 1000 nM (sheet 'Lestaurtinib' of Supplementary Table 1),run:Lestaurtinib_02766_R2,Plate:MR027): 37.3 nM
- potency estimated from few doses (compound concentrations:100 nM and 1000 nM (sheet 'Lestaurtinib' of Supplementary Table 1),run:Lestaurtinib_02766_R3,Plate:MR027): 47 nM
- potency estimated from few doses (compound concentrations:100 nM and 1000 nM (sheet 'Lestaurtinib' of Supplementary Table 1),run:Lestaurtinib_02768_R1,Plate:MR028): 48.3 nM
- potency estimated from few doses (compound concentrations:100 nM and 1000 nM (sheet 'Lestaurtinib' of Supplementary Table 1),run:Lestaurtinib_02768_R2,Plate:MR028): 49.7 nM
- potency estimated from few doses (compound concentrations:100 nM and 1000 nM (sheet 'Lestaurtinib' of Supplementary Table 1),run:Lestaurtinib_02768_R3,Plate:MR028): 57.7 nM
- potency estimated from few doses (compound concentrations:100 nM and 1000 nM (sheet 'Lestaurtinib' of Supplementary Table 1),run:Lestaurtinib_02795_R1,Plate:MR022): 67.2 nM
- potency estimated from few doses (compound concentrations:100 nM and 1000 nM (sheet 'Lestaurtinib' of Supplementary Table 1),run:Lestaurtinib_02795_R2,Plate:MR022): 73.9 nM
- potency estimated from few doses (compound concentrations:100 nM and 1000 nM (sheet 'Lestaurtinib' of Supplementary Table 1),run:Lestaurtinib_02802_R1,Plate:MR029): 52.5 nM
- potency estimated from few doses (compound concentrations:100 nM and 1000 nM (sheet 'Lestaurtinib' of Supplementary Table 1),run:Lestaurtinib_02802_R2,Plate:MR029): 43.8 nM
- potency estimated from few doses (compound concentrations:100 nM and 1000 nM (sheet 'Lestaurtinib' of Supplementary Table 1),run:Lestaurtinib_02896_R3,Plate:MR030): 88 nM
- potency estimated from few doses (compound concentrations:100 nM and 1000 nM (sheet 'Lestaurtinib' of Supplementary Table 1),run:Lestaurtinib_03172_R1,Plate:MR031): 51.8 nM
